The values that follow come from paper PMC12350791.

Experiment [1] addresses ATP-dependent RNA helicase DDX24 (UniProt Q9GZR7). Briefly: cross-linking mass spectrometry.
The target in experiment [2] is Spectrin alpha chain, non-erythrocytic 1 (UniProt Q13813). Briefly: cross-linking mass spectrometry.
A further experiment has as its target T1, Twinfilin-2 (UniProt Q6IBS0).
T1 sequence: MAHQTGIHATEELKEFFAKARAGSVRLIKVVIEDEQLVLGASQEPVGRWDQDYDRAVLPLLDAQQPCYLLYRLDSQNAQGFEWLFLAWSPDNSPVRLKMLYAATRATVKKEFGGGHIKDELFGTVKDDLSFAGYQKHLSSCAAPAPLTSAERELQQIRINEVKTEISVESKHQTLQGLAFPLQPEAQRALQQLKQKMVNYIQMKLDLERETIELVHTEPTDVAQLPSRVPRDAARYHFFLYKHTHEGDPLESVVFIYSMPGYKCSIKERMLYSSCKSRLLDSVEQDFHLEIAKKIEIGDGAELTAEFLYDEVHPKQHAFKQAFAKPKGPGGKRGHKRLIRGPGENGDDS
Briefly: cross-link between two proteins; cross-linking mass spectrometry.

Experiment [3] deals with Superkiller complex protein 8 (UniProt Q9GZS3). Described as above.

Turning to “Large ribosomal subunit protein eL20, Q02543”, the “listed as a hit” value in experiment [1] is “yes”.
As for Actin, cytoplasmic 1, P60709, the “listed as a hit” value (in experiment [2]; with Twinfilin-2) was “yes” each time.
Consider “RNA polymerase-associated protein CTR9 homolog, Q6PD62”, for which, in experiment [3], the “listed as a hit” value is listed as “yes”.
